About 83,000 compounds went through this panel and 20% of them were active in at least one assay; those are over-represented in the sample as a whole.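 Interpretation: 100, growth as untreated; towards 0, rising growth inhibition; 0, no net growth; 0 to -100, cell death. Compounds scoring below 10 were considered active.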 Calls of active or inactive are those of the source.

In one assay the test system is OVCAR-4 ovarian. The assay is described as follows: NCI-60 one-dose screen, 48 h (100 = growth as untreated, 0 = no growth, -100 = all killed). Particulars: 10 µM unless noted.
As to `O=C(CCl)Oc1ccc([N+](=O)[O-])cc1`, the growth was 106% (inactive). On the same count and under the same terms, the same measure for `Clc1cccc(Cl)c1CSc1nc2ccccc2n2cccc12`: 70.4% (inactive); for `Cc1cccnc1NC1OC(=O)c2ccccc21` (stereo not given): 117% (inactive); for `COc1cc(OC)c(NC(=O)C(Sc2nc(C)cc(C)c2C#N)c2ccccc2)cc1Cl` (stereo not given): 105% (inactive). The same measure, in the same setting: the same measure for `COc1ccc(/C=N/NC(=O)COCC(=O)N/N=C/c2ccc(OC)cc2)cc1`: 90.5% (inactive). Same read-out and setting: with `Nc1ccccc1SC1CC(=O)N(c2ccc(Cl)c(Cl)c2)C1=O` (stereo not given) the figure was 92.1% (inactive). Turning to `CC(C)c1ccccc1NC(=O)N1CCC(C(C)C)CC1`, the growth is 96.7% (inactive). Same read-out and setting: with `FC(F)(F)c1cc(NC2=NCCN=C(Nc3cc(C(F)(F)F)cc(C(F)(F)F)c3)SS2)cc(C(F)(F)F)c1` the figure was 65.8% (inactive). On the same count and under the same terms, with `CC(CCC#N)(CCC#N)C(=O)c1ccccc1` the figure was 90% (inactive); with `CCCCCCCCNC(=O)C(C)C`, 96.9% (inactive); with `CCCCCCCCCCCCCCCCCC(=O)NCCNC(=O)CCCCCCCCCCCCCCCCC`, 95% (inactive).

On to `C=CCC(OC(C)=O)c1ccc(C(C)C)cc1` (stereo not given), for which the growth is 113% (inactive). Same read-out and setting: with `CC(=O)c1cc(O)ccc1O` the figure was 108% (inactive); with `CCCNS(=O)(=O)c1ccc(Cl)cc1`, 102% (inactive). Still for that read-out and setting: the same measure for `S=c1nc(-c2ccccn2)c(-c2ccccn2)n[nH]1`: 108% (inactive); for `CCOc1ccc(C(=O)NCC(C)C)cc1`: 97.2% (inactive); for `O=C(O)c1cccc(-n2ncc(Cl)c(Cl)c2=O)c1`: 91.1% (inactive). Same read-out and setting: with `Cn1/c(=N\N=C\c2ccccc2OCCO)sc2ccccc21` the figure was 106% (inactive); with `Clc1ccc(-c2noc(/C=C\c3ccccc3)n2)cc1`, 102% (inactive); with `CC(=O)Nc1ncc(S(=O)(=O)c2ccc([N+](=O)[O-])cc2)s1`, 102% (inactive).

Take `CC(=O)NCNC(C)=O`: the growth was 110% (inactive).

Regarding `CCOC(=O)c1ccc(C(C)(C)C)cc1`, the growth was 109% (inactive). On the same count and under the same terms, with `NC(=S)N/N=C/c1ccc(Cl)cc1` the figure was 97.3% (inactive); with `Cc1ccc(NC(=O)c2ccccc2Cl)cc1`, 107% (inactive); with `C=CCC(OC(C)=O)c1ccc(OC)c(OC)c1` (stereo not given), 118% (inactive). The same measure, in the same setting: with `Oc1ccc(N=Cc2ccc(OCc3ccccc3)cc2)cc1` the figure was 95.2% (inactive); with `COc1nc(Nc2cccc(C(F)(F)F)c2)nc(OC)n1`, 105% (inactive). On the same count and under the same terms, with `C=C1SC(=Nc2c(C)cccc2C)N(c2nc(Cl)nc(Cl)n2)C12CCCCC2` the figure was 101% (inactive). With `O=C(CCl)Nc1ccccc1SCc1cc(Cl)cc2c1OCOC2`, the growth is 47.7% (inactive). On to `Cc1c(-c2ccc(C3CCCCC3)cc2)nc2ccc(F)cc2c1C(=O)O`, for which the growth was 84.2% (inactive). For the molecule `C[n+]1cc2cc3c(cc2c2ccccc21)OCO3`, the growth was 52.3% (inactive). Regarding `CCCC(=O)CC(=O)c1ccccc1`, the growth is 112% (inactive).

`O=C(O)Cc1ccc(Cl)cc1`: the growth was 107% (inactive). As for `CC(C)(CC(=O)O)CC(=O)O`, the growth is 108% (inactive). The same measure, in the same setting: with `CCOC(=O)C(C#N)=C1CCN(C)CC1` the figure was 119% (inactive). Still for that read-out and setting: with `O=C1NC(=O)C(c2ccccc2)O1` (stereo not given) the figure was 98.2% (inactive). Same read-out and setting: with `COC1OC(COC(C)=O)C(OC(C)=O)C(OC(C)=O)C1OC(C)=O` (stereo not given) the figure was 86.5% (inactive); with `C#CCSc1nnnn1-c1ccccc1`, 92.6% (inactive).

For a further assay, the system named is SK-OV-3 ovarian. The description is as above. As to conditions: 10 µM unless noted.
`O=C(CCl)Oc1ccc([N+](=O)[O-])cc1`: the growth was 133% (inactive). Same read-out and setting: the same measure for `Clc1cccc(Cl)c1CSc1nc2ccccc2n2cccc12`: 88.6% (inactive); for `Cc1cccnc1NC1OC(=O)c2ccccc21` (stereo not given): 94.6% (inactive). Still for that read-out and setting: with `COc1cc(OC)c(NC(=O)C(Sc2nc(C)cc(C)c2C#N)c2ccccc2)cc1Cl` (stereo not given) the figure was 85.3% (inactive); with `COc1ccc(/C=N/NC(=O)COCC(=O)N/N=C/c2ccc(OC)cc2)cc1`, 108% (inactive).

Regarding `Nc1ccccc1SC1CC(=O)N(c2ccc(Cl)c(Cl)c2)C1=O` (stereo not given), the growth is 90.5% (inactive). Same read-out and setting: with `CC(C)c1ccccc1NC(=O)N1CCC(C(C)C)CC1` the figure was 105% (inactive). The same measure, in the same setting: with `FC(F)(F)c1cc(NC2=NCCN=C(Nc3cc(C(F)(F)F)cc(C(F)(F)F)c3)SS2)cc(C(F)(F)F)c1` the figure was 79.5% (inactive).

Consider `CC(CCC#N)(CCC#N)C(=O)c1ccccc1`, for which the growth was 115% (inactive).

Consider `CCCCCCCCNC(=O)C(C)C`, for which the growth was 105% (inactive). The same measure, in the same setting: with `CCCCCCCCCCCCCCCCCC(=O)NCCNC(=O)CCCCCCCCCCCCCCCCC` the figure was 84.5% (inactive); with `C=CCC(OC(C)=O)c1ccc(C(C)C)cc1` (stereo not given), 115% (inactive). Same read-out and setting: with `CC(=O)c1cc(O)ccc1O` the figure was 107% (inactive); with `CCCNS(=O)(=O)c1ccc(Cl)cc1`, 99.6% (inactive). For `S=c1nc(-c2ccccn2)c(-c2ccccn2)n[nH]1`, the growth is 112% (inactive).

On to `CCOc1ccc(C(=O)NCC(C)C)cc1`, for which the growth is 99.7% (inactive). For `O=C(O)c1cccc(-n2ncc(Cl)c(Cl)c2=O)c1`, the growth was 106% (inactive). Regarding `Cn1/c(=N\N=C\c2ccccc2OCCO)sc2ccccc21`, the growth is 104% (inactive). The same measure, in the same setting: with `Clc1ccc(-c2noc(/C=C\c3ccccc3)n2)cc1` the figure was 95.1% (inactive); with `CC(=O)Nc1ncc(S(=O)(=O)c2ccc([N+](=O)[O-])cc2)s1`, 94% (inactive).

Consider `CC(=O)NCNC(C)=O`, for which the growth is 113% (inactive). On to `CCOC(=O)c1ccc(C(C)(C)C)cc1`, for which the growth is 104% (inactive). Still for that read-out and setting: the same measure for `NC(=S)N/N=C/c1ccc(Cl)cc1`: 118% (inactive); for `Cc1ccc(NC(=O)c2ccccc2Cl)cc1`: 124% (inactive); for `C=CCC(OC(C)=O)c1ccc(OC)c(OC)c1` (stereo not given): 126% (inactive).

With `COc1nc(Nc2cccc(C(F)(F)F)c2)nc(OC)n1`, the growth was 97.9% (inactive). Still for that read-out and setting: with `C=C1SC(=Nc2c(C)cccc2C)N(c2nc(Cl)nc(Cl)n2)C12CCCCC2` the figure was 99% (inactive). Turning to `O=C(CCl)Nc1ccccc1SCc1cc(Cl)cc2c1OCOC2`, the growth is 80.8% (inactive).

Turning to `Cc1c(-c2ccc(C3CCCCC3)cc2)nc2ccc(F)cc2c1C(=O)O`, the growth was 58.2% (inactive). For the molecule `C[n+]1cc2cc3c(cc2c2ccccc21)OCO3`, the growth was 46% (inactive). Still for that read-out and setting: with `CCCC(=O)CC(=O)c1ccccc1` the figure was -20% (active); with `O=C(O)Cc1ccc(Cl)cc1`, 121% (inactive); with `CC(C)(CC(=O)O)CC(=O)O`, 120% (inactive). Still for that read-out and setting: the same measure for `CCOC(=O)C(C#N)=C1CCN(C)CC1`: 118% (inactive); for `O=C1NC(=O)C(c2ccccc2)O1` (stereo not given): 96.6% (inactive); for `COC1OC(COC(C)=O)C(OC(C)=O)C(OC(C)=O)C1OC(C)=O` (stereo not given): 101% (inactive). Same read-out and setting: the same measure for `C#CCSc1nnnn1-c1ccccc1`: 104% (inactive).
